From the supplement of paper PMC6897291
Where a name gives a salt, the structure may show the parent alone.

Tested on: RIVA
Experiment: growth inhibition by drug alone (1 - RLU/untreated control) (fraction); higher = stronger inhibition
Conditions: 177Lu-lilotomab satetraxetan 0 ug/ml
Method: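 RIVA (RI-1) ABC-DLBCL cells were pretreated or not for 18 h with 0.5 ug/ml 177Lu-lilotomab satetraxetan (600 MBq/mg), washed and seeded (3000 cells/well) on 384-well plates pre-printed with the Selleck Cambridge Cancer Compound library. Viability was read by RealTime-Glo luminescence on days 3-6 after seeding. Effect = 1 - RLU/mean RLU of the 48 untreated no-drug control wells per plate; Bliss score = (M-E)/(1-Fa).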

| SMILES | growth inhibition by drug alone (10 nM, time (day): 3) | growth inhibition by drug alone (10 nM, time (day): 4) | growth inhibition by drug alone (10 nM, time (day): 5) | growth inhibition by drug alone (10 nM, time (day): 6) | growth inhibition by drug alone (100 nM, time (day): 3) | growth inhibition by drug alone (100 nM, time (day): 4) | growth inhibition by drug alone (100 nM, time (day): 5) | growth inhibition by drug alone (100 nM, time (day): 6) |
| --- | --- | --- | --- | --- | --- | --- | --- | --- |
| COc1cc2/c(=N/c3ccc(Br)cc3F)nc[nH]c2cc1OCC1CCN(C)CC1 [Vandetanib (Zactima)] | -0.203 | -0.201 | -0.23 | -0.529 | -0.273 | -0.353 | -0.318 | -0.441 |
| C[C@@H](N)[C@H]1CC[C@H](C(=O)Nc2ccncc2)CC1 | -0.062 | -0.109 | -0.134 | -0.231 | -0.413 | -0.366 | -0.399 | -0.522 |
| O=c1cc(-c2cccc3c2Sc2ccccc2S3)oc(N2CCOCC2)c1 | -0.212 | -0.223 | -0.243 | -0.318 | -0.0838 | -0.0652 | -0.119 | -0.19 |
| C=CCc1cccc(/C=N/NC(=O)CN2CCN(Cc3ccccc3)CC2)c1O | -0.0454 | 0.0184 | -0.0886 | -0.379 | -0.195 | -0.0942 | -0.0824 | -0.181 |
| CC(=O)[C@]1(O)Cc2c(O)c3c(c(O)c2[C@@H](O[C@H]2C[C@H](N)[C@H](O)[C@H](C)O2)C1)C(=O)c1ccccc1C3=O [Idarubicin HCl] | 0.685 | 0.744 | 0.786 | 0.827 | 0.781 | 0.825 | 0.851 | 0.883 |
